# Source: PubChem BioAssay (Tox21)
# Inconclusive results are not listed. Values without a mark were called inactive. The source made the active and inactive calls. The call rests on the fitted dose curve; in most records, active means well fitted inhibition curve with a large enough effect in the repeat runs; inconclusive means weak or mixed curves; inactive means no such curve, though single readings can be large or run the other way.
# Target: Cytochrome P450 2C9 (Homo sapiens) (UniProt P11712)
# Sequence (P11712 whole entry, looked up): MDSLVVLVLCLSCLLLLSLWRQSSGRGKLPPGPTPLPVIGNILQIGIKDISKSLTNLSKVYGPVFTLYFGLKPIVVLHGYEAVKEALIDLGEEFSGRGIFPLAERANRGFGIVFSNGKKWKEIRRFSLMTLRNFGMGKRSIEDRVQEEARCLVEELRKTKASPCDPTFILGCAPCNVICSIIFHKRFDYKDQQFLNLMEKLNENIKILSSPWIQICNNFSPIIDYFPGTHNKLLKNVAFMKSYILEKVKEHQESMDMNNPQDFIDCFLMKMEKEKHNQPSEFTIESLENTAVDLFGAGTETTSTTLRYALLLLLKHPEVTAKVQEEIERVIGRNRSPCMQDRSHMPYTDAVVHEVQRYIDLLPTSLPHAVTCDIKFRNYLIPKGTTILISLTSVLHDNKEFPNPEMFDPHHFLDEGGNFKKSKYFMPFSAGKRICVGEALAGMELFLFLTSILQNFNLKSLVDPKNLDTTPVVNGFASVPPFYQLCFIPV
# Experiment: Cytochrome P450 Family 2 Subfamily C Member 9 (CYP2C9) small molecule antagonists: luciferase reporter qHTS assay (AID 1671198); further: nearly all actives have a fitted effect of over 50% in size
# Details: P450-Glo CYP2C9 enzyme assay, luciferin luminescence; series mostly up to 115 µM; activity change, negative = inhibition: at the top concentration
# Procedure, shortened: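 P450-Glo proluciferin substrate with CYP2C9 enzyme; 10 min RT preincubation, then NADPH regeneration 1 h at 37C; luciferin detection reagent 20 min RT, luminescence in relative luminescence units.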
# On the % scale 0 is the no-effect control and ±100 the full control effect; potency means the concentration at half of the fitted maximal effect.
SMILES,"activity change, negative = inhibition",Potency
NC(=O)c1cc[n+](CC2=C(C(=O)[O-])N3C(=O)[C@@H](NC(=O)Cc4cccs4)[C@H]3SC2)cc1,-13.3% [at 53 µM],
O=C(O)c1ccc2cc(O)ccc2c1,9.53%,
Cc1ccc(Cl)c(OCC(O)CNC(C)(C)C)c1 (centres undefined),1.99% [at 53 µM],
Cc1ccccc1CCO,-2.65%,
O=P(c1ccccc1)(c1ccccc1)c1ccccc1,,6.33 µM (active)
CC(COc1ccccc1)NC(C)C(O)c1ccc(O)cc1 (centres undefined),,15.5 µM (active)
O=C(c1ccco1)N1CCNCC1,3.65% [at 53 µM],
C=CCCC,-7.73%,
Cc1cc(C)n(CO)n1,-2.94%,
CCCCCCCCCCCCN1CCOCC1,-7.05%,
CCC(CC)C(=O)O,-12.7%,
COc1ccc(C(=O)c2ccc(C)cc2)c(O)c1,,22.7 µM (active)
O=[N+]([O-])c1ccc(Cl)cc1Cl,-6.31%,
COc1ccc(/C(C)=C/C(=O)O)c(OC)c1,-3.73% [at 53 µM],
CC(C)(C)NCC(O)COc1ccc(NC(=O)NC2CCCCC2)cc1 (centres undefined),0.0723% [at 53 µM],
COc1cccc([C@H](O)C2CCN(CCc3ccc(F)cc3)CC2)c1OC,-17.2%,
C=C[Si]1(C)O[Si](C)(C=C)O[Si](C)(C=C)O[Si](C)(C=C)O1 (centres undefined),-18.9%,
O=C(OCCN1CCOCC1)c1cccnc1Nc1cccc(C(F)(F)F)c1,,17.4 µM (active)
CC1=C(C)C(=O)C(C(CCCCCC(=O)O)c2ccccc2)=C(C)C1=O (centres undefined),,17.4 µM (active)
CCCCCCCCCCCCCCCCC(=O)O,-5.17% [at 53 µM],

SMILES,"activity change, negative = inhibition",Potency
Cc1ccc2c(Cl)cc(Cl)c(O)c2n1,1.76% [at 53 µM],
S=c1[nH][nH]c(=S)s1,,20 µM (active)
CO[C@@H]1COCC[C@@H]1N[C@@H]1CC[C@@](C(=O)N2CCc3ncc(C(F)(F)F)cc3C2)(C(C)C)C1,-11.9%,
O=C(OCCOCCOCCOC(=O)c1ccccc1)c1ccccc1,18.9%,
CC[C@H](NC(C)C)[C@H](O)c1ccc(O)c2[nH]c(=O)ccc12,-14.4% [at 53 µM],
CC(C)NC(=O)c1ccccc1N,-7.9%,
O=C(Cl)c1ccc(F)c(Cl)c1,-17.4%,
C/C(=C(\CCO)SS/C(CCO)=C(\C)N(C=O)Cc1cnc(C)nc1N)N(C=O)Cc1cnc(C)nc1N,-4.51% [at 53 µM],
Cc1nc(C)c(C)nc1C,-4.66%,
O=C(O)c1cc(C(=O)O)c(C(=O)O)cc1C(=O)O,-6.27%,
CCOC(OCC)OCC,-19.4%,
CC(=O)CC/C=C(\C)CC/C=C(\C)CC/C=C(\C)CCC=C(C)C,,30.9 µM (active)
CO[C@@H]1[C@@H](O[C@@H]2O[C@H](C)[C@@H](O[C@H]3C[C@@](C)(O)[C@@H](O)[C@H](C)O3)[C@H](N(C)C)[C@H]2O)[C@@H](CC=O)C[C@@H](C)[C@@H](O[C@@H]2CC[C@H](N(C)C)[C@@H](C)O2)/C=C/C=C/C[C@@H](C)OC(=O)C[C@H]1OC(C)=O,-12.6% [at 53 µM],
CCOC(C)OCC,-0.328%,
COC(=O)c1cc(Cl)ccc1[N+](=O)[O-],30%,
N#CCCCC(C#N)CCC#N (centres undefined),,39.9 µM (active)
CCc1ccc2c(c1)C(=O)c1ccccc1C2=O,,10 µM (active)
CC(O)CN (centres undefined),1.02%,
Clc1nc2ccccc2nc1Cl,-6.28%,
